According to PubChem BioAssay (NCATS):
Results filed as inconclusive are left out. Active and inactive are the calls of the source. Unless noted, calls follow the shape of the dose curve; as a rule, active = well fitted curve in the direction sought with a large enough effect; inconclusive = small, poorly fitted or top-dose-only effect, or another doubt; inactive = no such curve, though single readings can be large; an effect the other way counts as inactive or inconclusive. *1 amine or outer side, *2 acyl side, *3 side chain or, on linkers, in order; H or OH if unused. Where a SMILES comes first, the peptide text is derived from it. [ ]: non-standard residue; d: D form. X5 = CC(CC(O[*:1])C(=O)[*:2])C(=O)O; NMeV = CN[CH](C(=O)O)C(C)C; NMeA = CN[CH](C)C(=O)O; βAla = NCCC(=O)O

Legend:
[1] = system: Zika virus NS2B-NS3 protease (unlinked complex); assay: Primary screen GU Rhodamine qHTS for Zika virus inhibitors: Unlinked NS2B-NS3 protease assay (AID 1347159); also: nearly all actives have a fitted effect of over 60% in size; also: potency is read from the fitted curve at half-maximal effect
In short: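 Percent inhibition derives from the 15-min fluorescence change (ex 480, em 540 nm), normalized to no-enzyme and no-inhibitor wells. Reactions contained 25 nM NS2B-NS3 complex and 1.5 microM substrate in 10 mM Tris-HCl pH 8.0.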

[2] = Primary qHTS for inhibitors of nuclear receptor binding SET domain protein 2 (NSD2) in an isogenic RCH-ACV NSD2 p.E1099K mutant (9B) (AID 1645876); also: nearly all actives have a fitted effect of over 70% in size; also: potency is read from the fitted curve at half-maximal effect
[3] = Primary qHTS for inhibitors of nuclear receptor binding SET domain protein 2 (NSD2) in an RCH-ACV wild type WT cells (2C) (AID 1645877); also: nearly all actives have a fitted effect of over 70% in size; also: potency is read from the fitted curve at half-maximal effect
HaCat [4] = assay: Cytotoxic Profiling of Annotated Libraries Using Quantitative High-Throughput Screening (AID 1296008); details: Five cell lines viability, CellTiter-Glo ATP luminescence, 48-72 h; max response: stronger effect = lower value; also: nearly all actives have a fitted effect of over 60% in size; also: potency is read from the fitted curve at half-maximal effect; as to max response: % is scaled to controls: 0 for no effect and ±100 for the full control effect
In short: (§1)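 Cytotoxicity was measured as CellTiter-Glo ATP luminescence, read after 10 min at room temperature. Compound treatment of the cells lasted 48 or 72 hr at 37 degrees Celsius in a qHTS format.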

HACAT [5] = assay: qHTS assay to identify novel small-molecules to repurpose for Merkel cell carcinoma treatment (AID 1296009); details: MCC and control cell lines, CellTiter-Glo viability, 72 h; at 44.8 µM (top of the series) unless noted; also: nearly all actives have a fitted effect of over 60% in size
In short: (§2)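 72 hr, 37 degree celsius; NPC 8-pt / MIPE 11-pt dose response; compound pinned in DMSO; CellTiter-Glo, 10 min RT, luminescence; normalized to no-cell and DMSO controls.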

HeLa = assay: Primary qHTS to identify gynecologic anti-cancer compounds using libraries of approved drugs and bioactive compounds (AID 1345084); details: Gynecologic cancer cell panel viability, ATPlite luminescence, 48 h; series mostly up to 57.5 µM; also: nearly all actives have a fitted effect of over 55% in size; also: potency is read from the fitted curve at half-maximal effect; as to activity change, negative = cytotoxicity: % is scaled to controls: 0 for no effect and ±100 for the full control effect
In short: (§3)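 Cells, 1,000 per well, plated 16 h, then exposed 48 h at 37 C to compounds. Viability by ATPlite luminescence after 15 min at room temperature.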

SKOV3 = assay: as above; details: Gynecologic cancer cell panel viability, ATPlite luminescence, 48 h; series mostly up to 57.5 µM
In short: as §3

[6] = target: Cytochrome P450 2D6 (Homo sapiens) (UniProt P10635); assay: Cytochrome P450 family 2 subfamily D member 6 (CYP2D6) small molecule antagonists: luciferase biochemical (cell-free) qHTS assay (AID 1645840; active = well fitted curve in the direction sought with a large enough effect in the repeat runs; an effect the other way counts as inactive or inconclusive; also: nearly all actives have a fitted effect of over 55% in size; also: potency is read from the fitted curve at half-maximal effect)
In short: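 P450-Glo luminescent screen: recombinant CYP2D6 enzyme–proluciferin substrate mix preincubated with compound 10 min at room temperature, then NADPH regeneration added for 1 h at room temperature. Detection reagent added for 20 min; luciferin light read as relative luminescence units.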

NIH3T3 [7] = assay: Cytotoxic Profiling of Annotated Libraries Using Quantitative High-Throughput Screening (AID 1296008); details: Five cell lines viability, CellTiter-Glo ATP luminescence, 48-72 h; max response: stronger effect = lower value; also: nearly all actives have a fitted effect of over 60% in size; also: potency is read from the fitted curve at half-maximal effect; as to max response: % is scaled to controls: 0 for no effect and ±100 for the full control effect
In short: as §1

[8] = P-glycoprotein substrates identified in KB-3-1 adenocarcinoma cell line, qHTS therapeutic library screen (AID 1346986); also: nearly all actives have a fitted effect of over 60% in size
In short: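 Cells seeded 500/well in DMEM/10% FCS; compounds pinned in dose-response; 72 h incubation; CellTiter-Glo added, 5 min, luminescence. KB-8-5-11 run ±tariquidar to test reversal of P-gp resistance.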

[9] = P-glycoprotein substrates identified in KB-8-5-11 adenocarcinoma cell line, qHTS therapeutic library screen (AID 1346987); also: nearly all actives have a fitted effect of over 65% in size; also: potency is read from the fitted curve at half-maximal effect; as to activity change, negative = cytotoxicity: % is scaled to controls: 0 for no effect and ±100 for the full control effect
In short: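 Steps: plate 500 KB-8-5-11 cells/well in DMEM + 10% FCS (colchicine removed); pin compounds in dose-response; incubate 72 h, 37 degree C, 5% CO2; add CellTiter-Glo, 5 min; read luminescence.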

[10] = target: Cytochrome P450 2C9 (Homo sapiens) (UniProt P11712); assay: Cytochrome P450 family 2 subfamily C member 9 (CYP2C9) small molecule antagonists: luciferase biochemical (cell-free) qHTS assay (AID 1645842; active = well fitted curve in the direction sought with a large enough effect in the repeat runs; an effect the other way counts as inactive or inconclusive; also: nearly all actives have a fitted effect of over 55% in size; also: potency is read from the fitted curve at half-maximal effect)
In short: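 Luminescence, after 20 min with luciferin detection reagent, reflected CYP2C9 turnover during a 1 h NADPH-driven reaction at 37C. Enzyme-substrate mix contained 0.4% bovine serum albumin and was preincubated with compound 10 min at room temperature.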

NIH3T3 [11] = assay: qHTS assay to identify novel small-molecules to repurpose for Merkel cell carcinoma treatment (AID 1296009); details: MCC and control cell lines, CellTiter-Glo viability, 72 h; at 44.8 µM (top of the series) unless noted; also: nearly all actives have a fitted effect of over 60% in size
In short: as §2

Cytochrome P450 2C9 (Homo sapiens), sequence (P11712 whole entry, looked up): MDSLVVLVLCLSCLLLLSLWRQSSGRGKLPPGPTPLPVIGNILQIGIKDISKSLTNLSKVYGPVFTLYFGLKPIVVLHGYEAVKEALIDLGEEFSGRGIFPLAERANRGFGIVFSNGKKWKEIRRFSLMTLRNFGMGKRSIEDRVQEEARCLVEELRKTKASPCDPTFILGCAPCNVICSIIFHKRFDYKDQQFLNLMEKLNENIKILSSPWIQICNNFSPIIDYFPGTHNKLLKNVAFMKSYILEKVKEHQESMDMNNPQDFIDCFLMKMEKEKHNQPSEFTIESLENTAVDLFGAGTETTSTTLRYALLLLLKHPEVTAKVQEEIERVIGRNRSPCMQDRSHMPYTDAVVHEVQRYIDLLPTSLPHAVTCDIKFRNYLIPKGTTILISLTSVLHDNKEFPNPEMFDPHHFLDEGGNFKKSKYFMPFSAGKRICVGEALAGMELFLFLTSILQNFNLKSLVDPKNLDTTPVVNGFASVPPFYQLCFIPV
Cytochrome P450 2D6 (Homo sapiens), sequence (P10635 whole entry, looked up): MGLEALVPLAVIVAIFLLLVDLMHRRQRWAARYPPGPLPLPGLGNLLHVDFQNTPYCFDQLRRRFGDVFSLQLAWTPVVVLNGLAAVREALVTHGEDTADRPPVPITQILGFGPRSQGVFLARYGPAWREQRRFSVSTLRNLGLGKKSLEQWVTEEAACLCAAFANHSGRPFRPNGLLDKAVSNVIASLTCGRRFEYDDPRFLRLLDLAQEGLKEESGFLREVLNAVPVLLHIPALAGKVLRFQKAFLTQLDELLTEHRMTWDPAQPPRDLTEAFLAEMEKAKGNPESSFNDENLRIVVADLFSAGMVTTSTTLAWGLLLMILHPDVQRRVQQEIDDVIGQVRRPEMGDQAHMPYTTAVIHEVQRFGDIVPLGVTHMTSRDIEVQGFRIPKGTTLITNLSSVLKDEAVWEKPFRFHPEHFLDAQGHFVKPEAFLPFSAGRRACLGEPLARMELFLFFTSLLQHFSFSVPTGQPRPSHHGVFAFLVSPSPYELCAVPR

C[C@]12CC[C@@H](O)C[C@@H]1CC[C@@H]1[C@@H]2CC[C@]2(C)C(=O)[C@@H](Br)C[C@@H]12
inactive: Potency [1] | outcome (HaCat [4]) | outcome (HACAT [5]) | Potency (HeLa) | Potency (SKOV3)
active: Potency [2] 6.49 µM | Potency [3] 10.3 µM

CN1C(=O)C(Cc2ccc3ccccc3c2)N=C(c2ccc(O)cc2)c2cc(Cl)ccc21 (centres undefined)
active: Potency [6] 10.7 µM
inactive: Potency [1] | outcome (HaCat [4]) | max response (NIH3T3 [7]) -0.878% | outcome (HACAT [5]) | Potency (HeLa) | Potency (SKOV3)

CCC(C)C1NC(=O)C2CCCN2C(=O)C(CC(C)C(=O)O)OC(=O)CCNC(=O)C(C)N(C)C(=O)C(C(C)C)N(C)C1=O (centres undefined) (cyclo([X5]PI[NMeV][NMeA][βAla]); configuration not given here)
inactive: Potency [8] | Potency [9] | Potency [1] | Potency [2] | Potency [3] | max response (HaCat [4]) 4.66% | max response (NIH3T3 [7]) 3.88% | Potency (SKOV3)

C=C1CC[C@H]2[C@@H](/C=C(\C)C(=O)[C@@]3(OC(C)=O)C[C@H](C)[C@H](OC(=O)c4ccccc4)[C@@H]3[C@H]1OC(C)=O)C2(C)C
inactive: Potency [9] | Potency [1] | max response (HaCat [4]) -1.11% | max response (NIH3T3 [7]) -4.22% | Potency (SKOV3)

C=C(C)[C@@]12O[C@@H]1[C@@]1(C)C(=C[C@H]2O)CC[C@@H](O)[C@@H]1C
inactive: Potency [8] | Potency [9] | Potency [1] | Potency [2] | Potency [3] | max response (HaCat [4]) -1.07% | max response (NIH3T3 [7]) 2.77% | Potency (HeLa) | Potency (SKOV3)

CCOP(=O)(OCC)Oc1ccc2c(C)cc(=O)oc2c1
inactive: max response (HaCat [4]) -15.5% | max response (NIH3T3 [7]) -21.6% | Potency (SKOV3)

COC1(C[S@@](=O)c2ccccc2)CCN(CCc2c[nH]c3ccc(F)cc23)CC1
active: Potency [6] 2.39 µM
inactive: Potency [9] | Potency [1] | Potency [10] | max response (HaCat [4]) 3.53% | max response (NIH3T3 [7]) 1.71% | Potency (HeLa) | Potency (SKOV3)

O=S(=O)(c1ccccc1F)N1CCOc2c(N3CCNCC3)cccc21
inactive: Potency [8] | Potency [9] | Potency [6] | outcome (HaCat [4]) | max response (NIH3T3 [7]) 2.22% | outcome (HACAT [5]) | Potency (HeLa) | Potency (SKOV3)
active: Potency [10] 9.52 µM

C/C=C(\C)C(=O)OC1C2C3(C)CCC(OC4CC(OC)C(OC5OC(C)C(O)C(OC)C5O)C(C)O4)CC3CCC23OC32CCC(C(C)=O)C2(C)C1OC(=O)/C(C)=C/C (centres undefined)
inactive: activity change, negative = cytotoxicity [9] -5.07% [at 9.29 µM] | Potency [1] | activity change, negative = viability loss [2] -17.6% [at 9.23 µM] | outcome (HaCat [4]) | max response (NIH3T3 [7]) -16.5% | outcome (HACAT [5]) inactive [at 9.27 µM] | activity change, negative = cytotoxicity (HeLa) 13% [at 11.6 µM] | activity change, negative = cytotoxicity (SKOV3) -30.2% [at 11.6 µM]

C[C@H]1CC[C@@H]2[C@@H](C)[C@H]3[C@H](C[C@H]4[C@@H]5CC=C6CC(O[C@@H]7O[C@H](CO)[C@@H](O)[C@H](O[C@@H]8O[C@H](CO)[C@@H](O)[C@H](O)[C@H]8O)[C@@H]7O[C@@H]7O[C@@H](C)[C@H](O)[C@@H](O)[C@H]7O)CC[C@]6(C)[C@H]5CC[C@]34C)N2C1 (some centres undefined)
inactive: outcome [9] inactive [at 9.29 µM] | Potency [1] | max response (HaCat [4]) -13.1% | outcome (NIH3T3 [7]) | outcome (NIH3T3 [11]) inactive [at 9.27 µM] | activity change, negative = cytotoxicity (HeLa) 8.23% [at 11.6 µM]

CC(O)(c1ccccc1)C(Cc1ccc(Cl)cc1)n1cncn1 (centres undefined)
active: Potency [10] 0.952 µM
inactive: Potency [9] | Potency [1] | outcome (HaCat [4]) | max response (NIH3T3 [7]) 1.55% | outcome (HACAT [5]) | Potency (HeLa) | Potency (SKOV3)

C/C=C1/CN2CC[C@]34C(=Nc5ccccc53)[C@@H]2C[C@@H]1[C@H]4C(=O)OC
inactive: Potency [1] | Potency [2] | Potency [3] | max response (HaCat [4]) -0.364% | max response (NIH3T3 [7]) -14.3% | Potency (HeLa) | Potency (SKOV3)

C=C[C@H]1CN2CCC1C[C@H]2[C@H](O)c1ccnc2ccccc12 (some centres undefined)
inactive: Potency [9] | Potency [1] | Potency [2] | Potency [3] | max response (HaCat [4]) -26.7% | max response (NIH3T3 [7]) -5.71% | Potency (HeLa) | Potency (SKOV3)

CN1C(=O)[C@]23CC4C(C)(C)[C@@]5(C[C@@]41CN2CC[C@@]3(C)O)C(=O)Nc1c5ccc2c1OC=CC(C)(C)O2 (some centres undefined)
active: Potency [1] 7.08 µM
inactive: Potency [2] | Potency [3] | max response (HaCat [4]) -7.56% | max response (NIH3T3 [7]) -0.852% | Potency (HeLa) | Potency (SKOV3)

C[C@@H]1CCC2[C@@H](C)C(=O)OC3O[C@@]4(C)CCC1[C@]32OO4 (some centres undefined)
inactive: Potency [9] | Potency [1] | max response (HaCat [4]) -1.21% | max response (NIH3T3 [7]) -13.5% | Potency (HeLa) | Potency (SKOV3)

O=C(N1CCCCC1Cc1ccccc1)n1cc(-c2ccc(-c3ccccc3)cc2)nn1 (centres undefined)
inactive: Potency [1] | Potency [6] | outcome (HaCat [4]) | outcome (NIH3T3 [7]) | outcome (HACAT [5]) | outcome (NIH3T3 [11]) | Potency (SKOV3)
active: Potency [10] 2.68 µM

Cc1ccc2c(c1)[C@H]1CN(C)CC[C@H]1N2C(=O)CSc1nnnn1-c1ccc(Cl)cc1
active: Potency [6] 10.7 µM
inactive: Potency [9] | Potency [1] | Potency [10] | Potency [2] | Potency [3] | outcome (HaCat [4]) | outcome (NIH3T3 [7]) | outcome (HACAT [5]) | outcome (NIH3T3 [11]) | Potency (HeLa) | Potency (SKOV3)

C[C@]12CC[C@@H](O[C@@H]3O[C@H](CO)[C@@H](O)[C@H](O)[C@H]3O)C[C@@]1(O)CCC1C2CC[C@]2(C)[C@@H](C3=CC(=O)OC3)CC[C@]12O (some centres undefined)
active: Potency [9] 159 nM | Potency [2] 0.0796 µM | Potency [3] 0.112 µM | Potency (HaCat [4]) 1 µM | Potency (HeLa) 398 nM | Potency (SKOV3) 355 nM
inactive: outcome (NIH3T3 [7]) | outcome (NIH3T3 [11]) inactive [at 17.4 µM]
